Measured values from PubChem BioAssay (EPA / NIEHS).
Where “and” joins values, the source holds several entries; their conditions need not be identical. Equal values may be shown once. Inconclusive results are not listed. Calls of active or inactive are those of the source. The calls were made as follows, unless noted: active = hit-call score of the fitted dose curve at least 0.9, where 1 is the maximum; inconclusive = response in the unintended direction; inactive = score below 0.9.

Columns and labels:
[1] = CCTE_Padilla_ZF_144hpf_TERATOSCORE: (Legacy) CCTE's 144 Hour Post-fertilization zebrafish Assay Teratoscore, Padilla Lab (AID 2283679; active = hit-call score of the fitted dose curve at least 0.9, where 1 is the maximum; inactive = score below 0.9;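 as to AC50: zebrafish embryos with chorions exposed by immersion from 6-8 hpf to 5 dpf with daily renewal; teratogenicity score from eye scoring of death hatching and malformations at 144 hpf; higher score means more developmental defects relative to DMSO baseline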)
Procedure, shortened: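 Larvae scored by eye at 144 hpf for death, hatching and malformations after a day in clean Hanks'. Before that, daily-renewed exposure at 80 uM (0.4% DMSO, 26C) from roughly 6-8 hpf through 5 dpf, 4 embryos per chemical.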

[2] = read-out: xenobiotic metabolism (CYP1A2), CYP1A2 (gene 1544); assay: CLD_CYP1A2_24hr: CellzDirect (CLD) Gene Expression Assay for xenobiotic metabolism (CYP1A2) at 24 hours (AID 2283683)
Procedure, shortened: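 CYP1A2 mRNA induction measured by quantitative nuclease protection (chemiluminescent) in human primary hepatocytes 24 h after multi-concentration chemical dosing with daily fresh solutions. DMSO (0.2%) baseline; positive-direction fitting; morphology-based cytotoxicity noted.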

[3] = read-out: ABC Transporter (ABCB1), ABCB1 (gene 5243); assay: CLD_ABCB1_24hr: CellzDirect (CLD) Gene Expression Assay for ABC Transporter (ABCB1) at 24 hours (AID 2283684)
Procedure, shortened: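 ABCB1 mRNA induction versus 0.2% DMSO vehicle was read by qNPA chemiluminescence at 24 h. Cultured human hepatocytes from two donor preparations received daily fresh dosing, and phase-contrast cytotoxicity calls were annotated alongside the data.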

[4] = read-out: Glyceraldehyde-3-phosphate dehydrogenase (Homo sapiens) (UniProt P04406); assay: CLD_GAPDH_24hr: CellzDirect (CLD) Gene Expression Assay for Baseline Control (Glyceraldehyde 3-phosphate dehydrogenase) at 24 hours (AID 2283692)
Procedure, shortened: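 GAPDH baseline-control readout: qNPA chemiluminescent mRNA signal in human primary hepatocytes harvested 24 h after daily dosing, normalised to 0.2% DMSO with positive fitting direction; cytotoxicity annotated by phase-contrast morphology.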

[5] = read-out: alkyl and aryl transferase (GSTA2), GSTA2 (gene 2939); assay: CLD_GSTA2_24hr: CellzDirect (CLD) Gene Expression Assay for alkyl and aryl transferase (GSTA2) at 24 hours (AID 2283693)
Procedure, shortened: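 GSTA2 transcript levels were quantified by quantitative nuclease protection assay in primary human hepatocytes 24 h after daily dosing with fresh solutions at multiple concentrations; 0.2% DMSO vehicle as baseline, cytotoxicity flagged morphologically.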

[6] = read-out: sulfotransferase (SULT2A), SULT2A1 (gene 6822); assay: CLD_SULT2A_24hr: CellzDirect (CLD) Gene Expression Assay for sulfotransferase (SULT2A) at 24 hours (AID 2283694);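 as to AC50: potency for increased SULT2A1 mRNA level as induction over DMSO baseline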
Procedure, shortened: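 mRNA is measured by qNPA: probe hybridisation, S1 nuclease digestion, chemiluminescence, in lysates from human primary hepatocytes harvested 24 h after daily dosing. Vehicle was 0.2% DMSO. Phase-contrast microscopy flagged cytotoxicity (yes/no).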

[7] = read-out: Cytochrome P450 2B6 (Homo sapiens) (UniProt P20813); assay: CLD_CYP2B6_24hr: CellzDirect (CLD) Gene Expression Assay for xenobiotic metabolism (CYP2B6) at 24 hours (AID 2283686)
Procedure, shortened: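 qNPA chemiluminescent measurement of mRNA at 24 hours in human primary hepatocyte cultures from two donor preparations, with daily fresh dosing and 0.2% DMSO vehicle as baseline. Morphology-based cytotoxicity flagged yes/no.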

[8] = read-out: organic anion transporter (SLCO1B1), SLCO1B1 (gene 10599); assay: CLD_SLCO1B1_24hr: CellzDirect (CLD) Gene Expression Assay for organic anion transporter (SLCO1B1) at 24 hours (AID 2283690)
Procedure, shortened: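 SLCO1B1 mRNA induction read at 24 h by quantitative nuclease protection assay (chemiluminescence), analyzed against DMSO baseline. Human hepatocyte cultures from separate donors received fresh dosing solutions daily; vehicle 0.2% DMSO; cytotoxicity flagged by phase-contrast morphology.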

Measured: AC50

Glyceraldehyde-3-phosphate dehydrogenase (Homo sapiens), sequence (P04406 whole entry, looked up): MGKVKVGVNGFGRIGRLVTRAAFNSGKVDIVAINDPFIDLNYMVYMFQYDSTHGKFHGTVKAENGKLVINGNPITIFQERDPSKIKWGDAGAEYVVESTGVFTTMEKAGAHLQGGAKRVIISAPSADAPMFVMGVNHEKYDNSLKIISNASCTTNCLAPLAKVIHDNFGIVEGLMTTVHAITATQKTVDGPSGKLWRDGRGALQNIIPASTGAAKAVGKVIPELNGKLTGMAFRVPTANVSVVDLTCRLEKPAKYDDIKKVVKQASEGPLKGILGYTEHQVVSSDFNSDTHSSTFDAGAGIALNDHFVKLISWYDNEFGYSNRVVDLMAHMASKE

Cc1ccc(-c2c(Cl)nc(C#N)n2S(=O)(=O)N(C)C)cc1
active: [1] 5.47 µM | [2] 0.521 µM
inactive: [3] | [4] | [5] | [6]

CON(C)C(=O)Nc1ccc(Cl)c(Cl)c1
active: [1] 60.1 µM | [2] 1.29 µM | [7] 0.735 µM

CN(C)C(=S)SSC(=S)N(C)C
inactive: [3] | [4] | [5]
active: [1] 0.0128 µM

C=CCC1=C(C)[C@@H](OC(=O)[C@@H]2[C@@H](C=C(C)C)C2(C)C)CC1=O
active: [1] 3.51 µM | [7] 20 µM
inactive: [2] | [3] | [5] | [6]

CC(C)Oc1cc(-n2nc(C(C)(C)C)oc2=O)c(Cl)cc1Cl
active: [1] 9.05 µM | [2] 4.14 µM | [7] 0.829 µM
inactive: [3] | [6]

Cc1cc(Cl)ccc1OCC(=O)O
inactive: [1] | [3] | [7] | [8]

CNC(=S)S
inactive: [2] | [3] | [4] | [6]

CCOC(=O)C(Cl)Cc1cc(-n2nc(C)n(C(F)F)c2=O)c(F)cc1Cl (stereo unspecified)
active: [1] 0.57 µM | [7] 6.33 µM
inactive: [2] | [3] | [5] | [6]

N#Cc1nn(-c2c(Cl)cc(C(F)(F)F)cc2Cl)c(N)c1S(=O)C(F)(F)F (stereo unspecified)
active: [1] 31.1 µM | [7] 1.9 µM | [6] 2.43 µM
inactive: [3] | [5]

O=C(O)COc1nc(Cl)c(Cl)cc1Cl
inactive: [1] | [2] | [3] | [7] | [4] | [6]

N#Cc1cc(Br)c(O)c(Br)c1
inactive: [3] | [8] | [4] | [5] | [6]
active: [1] 15.3 µM | [2] 33.4 µM

COc1ccc(C(c2ccc(OC)cc2)C(Cl)(Cl)Cl)cc1
active: [1] 1.14 µM | [2] 20 µM | [7] 7.11 µM
inactive: [8] | [5] | [6]

Fc1ccc(Oc2ccnc3cc(Cl)cc(Cl)c23)cc1
inactive: [3] | [7] | [5]
active: [1] 5.83 µM | [2] 2.84 µM

CC(Oc1ccc(Cl)cc1Cl)C(=O)O (stereo unspecified)
active: [1] 0.67 µM
inactive: [3] | [7] | [4] | [5]

COc1cnc(OC)n2nc(NS(=O)(=O)c3c(OCC(F)F)cccc3C(F)(F)F)nc12
inactive: [1] | [2] | [3] | [7] | [5] | [6]

CCCN(CCC)c1c([N+](=O)[O-])cc(S(N)(=O)=O)cc1[N+](=O)[O-]
active: [1] 15.8 µM and 15.6 µM | [6] 20 µM
inactive: [3]
